The supplement of paper PMC9023506
Counter-ions that a name gives are not always drawn.

test system: Danio rerio larvae (5 dpf); experiment: excitability to 1-s acoustic pulses, difference vs DMSO (percentage points (treated minus DMSO)); higher = more of the behaviour than the DMSO vehicle control; details: 10 µM; exposure time: 3 h pre-incubation + 3 h imaging
Procedure: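 5-dpf wild-type zebrafish larvae were imaged in 96-well plates. They were treated with 190 Tocris FDA-approved drugs at 10 µM (1 µl/ml DMSO) for 3 h before and 3 h during imaging at 28.5 °C, 48 larvae per drug. Automated image analysis gave % time moving and optomotor responses. Values are drug group mean minus DMSO vehicle mean (n=844), in percentage points, for 10 behaviours.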

**Q.** Which “excitability to 1-s acoustic pulses” value does the source give for `C=C1C[C@@H]2[C@H](CC[C@]3(C)C(=O)CC[C@@H]23)[C@@]2(C)C=CC(=O)C=C12` [Exemestane] here?
**A.** Its value is 11.5.

**Q.** How did the “excitability to 1-s acoustic pulses” value turn out when `CC(O)(CS(=O)(=O)c1ccc(F)cc1)C(=O)Nc1ccc(C#N)c(C(F)(F)F)c1` (configuration not stated) [Bicalutamide] was run?
**A.** The value was 3.69.

**Q.** `COc1ccc(C(CN(C)C)C2(O)CCCCC2)cc1` (configuration not stated) [Venlafaxine hydrochloride] was tested. Which “excitability to 1-s acoustic pulses” value did it give?
**A.** The value was 8.33.

**Q.** With `CCN(C)C(=O)Oc1cccc([C@H](C)N(C)C)c1` [Rivastigmine tartrate] as the molecule, how does the “excitability to 1-s acoustic pulses” value read?
**A.** The value was 2.04.

**Q.** With `CC[C@@H](C(N)=O)N1CCCC1=O` [Levetiracetam] as the molecule, how does the “excitability to 1-s acoustic pulses” value read?
**A.** Its value is 1.84.

**Q.** With `C=CCN1C[C@H](C(=O)N(CCCN(C)C)C(=O)NCC)C[C@@H]2c3cccc4[nH]cc(c34)C[C@H]21` [Cabergoline] as the molecule, how does the “excitability to 1-s acoustic pulses” value read?
**A.** The value was 10.

**Q.** How did the “excitability to 1-s acoustic pulses” value turn out when `CN1C[C@H](C(=O)N[C@]2(C)O[C@@]3(O)[C@@H]4CCCN4C(=O)[C@H](Cc4ccccc4)N3C2=O)C[C@@H]2c3cccc4[nH]cc(c34)C[C@H]21` [Dihydroergotamine mesylate] was run?
**A.** The value was 1.17.

**Q.** How did the “excitability to 1-s acoustic pulses” value turn out when `Cc1cccc([C@H](C)c2c[nH]cn2)c1C` [Dexmedetomidine hydrochloride] was run?
**A.** Its value is 8.78.

**Q.** With `O=c1[nH]c2ccccc2n1C1CCN(CCCC(c2ccc(F)cc2)c2ccc(F)cc2)CC1` [Pimozide] as the molecule, how does the “excitability to 1-s acoustic pulses” value read?
**A.** The value was -3.54.

**Q.** With `N[C@@H]1C[C@H]1c1ccccc1` [Tranylcypromine hydrochloride] as the molecule, how does the “excitability to 1-s acoustic pulses” value read?
**A.** The value was 0.887.

**Q.** For `CC(C)C[C@H]1C(=O)N2CCC[C@H]2[C@]2(O)O[C@](NC(=O)[C@@H]3C=C4c5cccc6[nH]c(Br)c(c56)C[C@H]4N(C)C3)(C(C)C)C(=O)N12` [Bromocriptine mesylate], which “excitability to 1-s acoustic pulses” value is on record?
**A.** The value was 17.6.

**Q.** With `COc1cc2c(cc1OC)C1CC(=O)C(CC(C)C)CN1CC2` (configuration not stated) [Tetrabenazine] as the molecule, how does the “excitability to 1-s acoustic pulses” value read?
**A.** Its value is 21.7.
